From paper PMC7819943, “Rice protein-binding microarrays: a tool to detect cis-acting elements near promoter regions in rice”
Over roughly 68,000 sequences, “fluorescence intensity (a.u.)” has its median near 9,100; the highest 2% begin near 16,000. Many of the other results were omitted from the sample, so the highest values are more common in it than they were.

These sequences were tested against OsWRKY34 (Oryza sativa, UniProt Q0JBA9 1-250) (assay: protein-binding microarray (RPBM); PBS, 2% BSA, 51.3 ng/ul salmon testes DNA, 50 uM zinc acetate, 200 nM TF, 25 C, 1 h; high values mean tight binding). Details: protein: recombinant; tags: N-terminal polyhistidine and DsRed monomer fusion (pET32a); label: CyDye5-dUTP incorporated in the synthesized complementary strand; 3' TTTTT single-stranded linker to array surface; dsDNA, one strand shown.
Sequence of OsWRKY34 (Q0JBA9 entry or part of it): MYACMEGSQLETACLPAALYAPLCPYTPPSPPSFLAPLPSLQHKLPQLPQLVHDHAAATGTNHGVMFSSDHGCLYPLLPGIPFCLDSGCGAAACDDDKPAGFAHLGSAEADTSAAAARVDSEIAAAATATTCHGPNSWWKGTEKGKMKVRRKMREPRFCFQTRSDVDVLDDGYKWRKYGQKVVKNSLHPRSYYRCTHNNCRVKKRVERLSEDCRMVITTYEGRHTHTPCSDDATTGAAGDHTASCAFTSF
How it was run: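 Binding signal here means per-feature fluorescence intensity in arbitrary units. The values were read on an Axon 4000B scanner after a custom Agilent array, double-stranded by primer extension with Cy5-dUTP, was incubated with 200 nM protein at 25 °C for 1 h in PBS with 2% BSA, salmon testes DNA and 50 µM zinc acetate, then washed. The proteins were transcription factors with an N-terminal polyhistidine tag and DsRed, expressed in E. coli BL21-CodonPlus and purified on Ni–NTA.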

Sequence | binding signal
TCCTGTGCGCCTCCCTCGAGCGTGTGACTGTGTTTGTGACCGGAGTCACCTAGTGCAG | 8710 fluorescence intensity (a.u.)
GTGGCTGCGTGTGGTGGCGTTGCACGGCTCGGGTGGGCTCCGGAGTCACCTAGTGCAG | 8660 fluorescence intensity (a.u.)
ACTGTGGTTTCTAGTGGGTTTTATTATTTTATAATTTGTACGGAGTCACCTAGTGCAG | 8480 fluorescence intensity (a.u.)
CCGCCGCCGCCTCCTGCTCCTTCGACCTGCCCCGGCCCCGCGGAGTCACCTAGTGCAG | 8870 fluorescence intensity (a.u.)
ATGAGTTCCCAACCGCCACTTACATTAAGTACCACACTCCCGGAGTCACCTAGTGCAG | 8660 fluorescence intensity (a.u.)
CGCCACCGTCCTGCTCACCGGCGTTCCGCCGGAACGACTTCGGAGTCACCTAGTGCAG | 9640 fluorescence intensity (a.u.)
ATCACGTCGCCTCGTTTCTTGCCTCGCCGCTCGTTGCTCGCGGAGTCACCTAGTGCAG | 12200 fluorescence intensity (a.u.)
CCCACATTTTTTCTTCTCACTTATATGTGGGTCCCATAATCGGAGTCACCTAGTGCAG | 8640 fluorescence intensity (a.u.)
TTGGTTAGTTGCCACTCTCTCTCGCCGTGACCCTTTTTTACGGAGTCACCTAGTGCAG | 20600 fluorescence intensity (a.u.)
AAATGTGGAATGGTTGGCCTGGGTTGGCTTGGGACGAGCTCGGAGTCACCTAGTGCAG | 17000 fluorescence intensity (a.u.)
GTTTATTTGGGTTCTCTTATGTGTTGGTGTGTCGATGACCCGGAGTCACCTAGTGCAG | 8940 fluorescence intensity (a.u.)
TGTACGTGACCAGTAACGCGTTGACCTTTTCTTTGTTGAACGGAGTCACCTAGTGCAG | 17000 fluorescence intensity (a.u.)
GACCACTAGCAGCCTCGTAACGTTTGCCTCATTTCATCAGCGGAGTCACCTAGTGCAG | 10500 fluorescence intensity (a.u.)
AAAAAGTCAACGGCGTCATATATTAAAATATGGAGAGAGTCGGAGTCACCTAGTGCAG | 8150 fluorescence intensity (a.u.)
TGCAAGCTCCGCCGTTTGTGTGTAATGGGGTTTCCCAAATCGGAGTCACCTAGTGCAG | 8230 fluorescence intensity (a.u.)
ACTTTGTCCACCCATTTTGTGTTGTCTCGTTGTTTCTATTCGGAGTCACCTAGTGCAG | 17000 fluorescence intensity (a.u.)
ATTTTATTGTTGCGGTTGCCAATCAACAACGACGTCATTTCGGAGTCACCTAGTGCAG | 9550 fluorescence intensity (a.u.)
GGACTCCTGATTTCTACTCTATTCCTATTCCACTAGCTTACGGAGTCACCTAGTGCAG | 14400 fluorescence intensity (a.u.)
GGGTGGAGGAGGTGGGGAGGCCGGCGAGACTCATGTGCGGCGGAGTCACCTAGTGCAG | 13100 fluorescence intensity (a.u.)
TCTTCGCAACTCCAAACTTCCCGAGCATCTTATCTTTGCACGGAGTCACCTAGTGCAG | 8990 fluorescence intensity (a.u.)
TTTTTGGTGGGGTAGAGTTGTATTTGGTTTGAGGCCAATTCGGAGTCACCTAGTGCAG | 9480 fluorescence intensity (a.u.)
CACCTTCTTTTTCTCTCTCTCTCTCTCTCTCTTTCTCATCCGGAGTCACCTAGTGCAG | 10300 fluorescence intensity (a.u.)
GGGTGACGGGAGCAGCGGCGCGCGGGTGGTGGGGCTTGGACGGAGTCACCTAGTGCAG | 10700 fluorescence intensity (a.u.)
